Data: PubChem BioAssay (NCI)
About 83,000 compounds went through this panel and 20% of them were active in at least one assay; those are over-represented in the sample as a whole.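 Values shown are percent growth following 48 h exposure of cells in 96-well plates to a single concentration of compound; below 10 was considered active.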 A number with no mark means an inactive call. Activity calls are given as the source filed them.

Tests used:
Experiment in all cases: NCI-60 one-dose screen, 48 h (100 = growth as untreated, 0 = no growth, -100 = all killed)
Conditions in all cases: 10 µM
DU-145 prostate = tested on: DU-145 prostate
K-562 leukemia = tested on: K-562 leukemia
MALME-3M melanoma = tested on: MALME-3M melanoma
MDA-MB-231 breast = tested on: MDA-MB-231 breast
RXF 393 renal = tested on: RXF 393 renal
SF-268 CNS = tested on: SF-268 CNS
SF-295 CNS = tested on: SF-295 CNS
SF-539 CNS = tested on: SF-539 CNS
UACC-257 melanoma = tested on: UACC-257 melanoma
M14 melanoma = tested on: M14 melanoma

| SMILES | growth (DU-145 prostate) | growth (K-562 leukemia) | growth (MALME-3M melanoma) | growth (MDA-MB-231 breast) | growth (RXF 393 renal) | growth (SF-268 CNS) | growth (SF-295 CNS) | growth (SF-539 CNS) | growth (UACC-257 melanoma) | growth (M14 melanoma) |
| --- | --- | --- | --- | --- | --- | --- | --- | --- | --- | --- |
| O=C(Nc1cccc(C(F)(F)F)c1)C(Cl)Cl | 98.3% | 102% | 94.7% | 127% | 104% | 99.4% | 90.4% | 93.8% | 98% | 98.8% |
| CC(C)c1[nH]nc2c(NCc3ccc(-c4ccccn4)cc3)nc(SCCN)nc12 | 5.83% (active) | 3.89% (active) | -41.3% (active) | 5.07% (active) | -71.4% (active) | -0.883% (active) | 4.57% (active) | -54.4% (active) | 1.34% (active) | -43.1% (active) |
| Clc1ccc(-c2nc(-c3cccs3)cn3ccnc23)cc1 | 94.7% | 26.1% | 86% | 66.5% | 86.7% | 82.8% | 81.9% | 76.7% | 70.2% | 61.5% |
| CC1(C)CNC(=O)N1 | 110% | 98.1% | 95.2% | 100% | 108% | 103% | 98.7% | 98.9% | 99.8% | 94.1% |
| Cc1cccc2c1O/C(=C\c1ncc([N+](=O)[O-])n1C)C2=O | -29.7% (active) | 0.421% (active) | -51.5% (active) | -7.78% (active) | -63.7% (active) | -26.4% (active) | -15.2% (active) | -61% (active) | -40.8% (active) | -49.2% (active) |
| COc1cc(-c2nc3cc(Cl)c(Cl)cc3[nH]2)ccc1OCC(=O)NN | 75.5% | 31.9% | 95.3% | 57.8% | 131% | 77.6% | 71.5% | 80.5% | 96.9% | 95.1% |
| Cc1ccc(C)c2c1sc1nc3n[nH]c(N)c3c(=N)n12 | 111% | 98.3% | 128% | 101% | 112% | 109% | 106% | 101% | 104% | 108% |
| Cc1ccc2c3c(cccc13)-c1ccccc1C2=O | 101% | 108% | 110% | 95.5% | 105% | 95.7% | 95.1% | 97.2% | 101% | 98.6% |
| CC(=O)n1nc(C(=O)OC(C)(C)C)c2cc(F)c(F)cc21 | 102% | 110% | 98.7% | 94% | 126% | 101% | 101% | 104% | 113% | 90.9% |
| CCCCCCN=C(N)CCCCCCCCCCC(N)=NCCCCCC | 58.5% | 13.5% | 44.9% | 32.1% | 35.8% | 28.8% | 41% | 29.3% | 79.8% | 23.2% |
| O=C1CC[C@@H](C(=O)N[C@H]2CSSC[C@@H](C(=O)N/C=C/c3ccc(O)cc3)NC(=O)[C@H](Cc3ccccc3)NC(=O)[C@@H]3CCCN3C(=O)[C@@H]3CCCN3C2=O)N1 | 106% | 93.9% | 115% | 98.9% | 96.9% | 107% | 99.5% | 96.6% | 95.4% | 94.5% |
| COc1cc(C2C(C#N)=C(c3c[nH]c4ccccc34)Nc3nc(N)[nH]c(=O)c32)cc(OC)c1OC (stereo not given) | 86.5% | 50.4% | 71.1% | 89.5% | 73.2% | 88.3% | 97.6% | 48.4% | 99.1% | 95.7% |
| Cn1cnc([N+](=O)[O-])c1/C=C1\Oc2ccc(Cl)cc2C1=O | 94.2% | 52.4% | 87.6% | 86.7% | 99.1% | 86.5% | 105% | 99.2% | 84.9% | 87.5% |
| COc1cc(CSc2nc3ccc(C)cc3c(=O)n2Cc2ccccc2)cc(OC)c1OC | 9.78% (active) | 13.8% | 30.1% | 44.4% | -16.9% (active) | 51.5% | 31% | -16.4% (active) | 47.4% | 35.6% |
| Cc1nc2cc(-n3c(-c4ccc(F)cc4)nc4ccccc4c3=O)ccc2n1Cc1ccccc1 | 20.8% | 8.27% (active) | -45.1% (active) | -25.5% (active) | -31.3% (active) | 8.04% (active) | 47.1% | -72.6% (active) | -18% (active) | 3.21% (active) |
| COC(=O)c1cnc2c(c1)Oc1ccccc1-c1ccnn1-2 | 109% | 90.7% | 101% | 94.8% | 107% | 98.7% | 105% | 97% | 101% | 98.8% |
| CCN1CCN(c2ccc(Nc3ncnc4c3nnn4CCc3cc(OC)cc(OC)c3)cc2)CC1 | 104% | 77.7% | 92.6% | 95.4% | 97.7% | 97.4% | 90.2% | 95.5% | 84.8% | 98.6% |
| O=C(c1ccccc1)C(Nc1ccccc1)c1ccccc1 (stereo not given) | 100% | 90.5% | 90% | 89.7% | 103% | 93.1% | 90.7% | 96.7% | 93.4% | 97.5% |
| CCN(CCCNC(=O)Cc1cc(=O)oc2cc(N(C)C)ccc12)CCNc1ccnc2cc(Cl)ccc12 | 109% | 0.722% (active) | 88.2% | 78.7% | 74.6% | 92.1% | 80.5% | 25.2% | 41.9% | 11.5% |
| Cc1cc2cc3c(=O)[nH]c(=O)cc-3n(CC(O)C(O)C(O)CO)c2cc1C (stereo not given) | 95.5% | 108% | 104% | 109% | 115% | 108% | 97.6% | 107% | 110% | 107% |
| CCOC(=O)C1=C(Nc2ccc(OC)cc2)C(N)=NC1=N | 44.1% | 19% | 31.9% | 67.5% | 46.7% | 60% | 54.8% | 25% | 44.9% | 27.3% |
| COc1cccc2c1C(=O)c1c(O)c3c(c(O)c1C2=O)C[C@@](O)(C(=O)COC(=O)c1ccccc1)C[C@@H]3OC1CC(N)C(O)C(C)O1 (stereo not given in full) | -87.6% (active) | -73.7% (active) | -88.4% (active) | -82% (active) | -80.3% (active) | -65.6% (active) | -91.2% (active) | -94.7% (active) | -91.3% (active) | -69.9% (active) |
| Cc1ccc2oc(=O)cc(/C(=C3/C=CC=N3)c3ccc[nH]3)c2c1 | 0.492% (active) | -0.946% (active) | 25.6% | -6.98% (active) | -21.7% (active) | 12.7% | -23.9% (active) | -33.6% (active) | 6.21% (active) | -7.95% (active) |
| COc1ccc(-c2nnc(COc3ccc(NC(=O)Nc4cccc(C(F)(F)F)c4)cc3F)o2)cc1 | 71.9% | 45.3% | 60.5% | 42.5% | 86.6% | 75.1% | 64.2% | 57.6% | 71.8% | 60.8% |
| Cc1cccc2c(Nc3ccc(NS(C)(=O)=O)cc3)c3ccc([N+](=O)[O-])cc3nc12 | -15.3% (active) | 1.15% (active) | -22% (active) | 61.4% | -31.9% (active) | 12.5% | -15.2% (active) | 16.8% | -16.3% (active) | 16.7% |
| CCCCn1c(=O)[nH]c2c(c1=O)C(c1ccc(Cl)cc1)c1c([nH]c(=O)n(CCCC)c1=O)N2 | 105% | 105% | 89.8% | 106% | 109% | 99% | 89.8% | 101% | 96.8% | 96.6% |
